# Screening results deposited in PubChem BioAssay by National Center for Advancing Translational Sciences (NCATS).
# Rab9 prom act – qHTS Assay for Rab9 Promoter Activators. Potency, µM (doses to about 9.22 µM), for the others: top-dose activation, negative = inhibition, actives largely listed as activators. 2.8% of 320,000 active. Huh7 Rab9 promoter-luciferase reporter, luminescence, 24 h; further: % of control where 0% means no effect; nearly all actives have a fitted effect of over 60% in size
#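 Luminescence from Amplite-detected luciferase (10 minutes, ambient) reports Rab9 promoter activation. Before that, stable Rab9-luciferase Huh7 cells (1500/well, reduced-serum OP-MEM I plus 10% FBS) were exposed to compound for 24 hours at 37C.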
# NPC1 prom act – qHTS Assay for NPC1 Promoter Activators | AID 485313, 2010 | Potency, µM (highest dose often 9.22 µM), inactives show at the top dose activation, hits mostly activators | Huh7 NPC1 promoter luciferase reporter, 24 h | 2.4% of 320,000 active; further: % of control where 0% means no effect; nearly all actives have a fitted effect of over 60% in size
#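 Luciferase expression driven by the NPC1 promoter was measured in stably transfected Huh7 cells after a 24 h compound incubation, using a luciferase reagent and a luminescence read.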
# ELG1 genotoxic – qHTS screen for small molecules that induce genotoxicity in human embryonic kidney (HEK293T) cells expressing luciferase-tagged ELG1. HEK293T ELG1-luciferase reporter, luminescence, 16 h. Potency, µM (titrated, usually from 46 µM), inactives show at the top dose activity change, positive = activation, usual class: activators. 1.3% of 330,000 active. AID 504466, 2011; further: % of control where 0% means no effect; nearly all actives have a fitted effect of over 60% in size
#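 Luminescence read-out: rising ELG1-luciferase signal, reflecting elevated ELG1 protein under genetic stress, flags genotoxic compounds. Cells were treated for 16 hr at 37 °C before ONE-Glo detection.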
# SMN2 splice up – qHTS Assay for Enhancers of SMN2 Splice Variant Expression. HEK293 SMN2-luciferase splicing reporter, luminescence, 30-36 h. Potency, µM (titrated, usually from 46.1 µM), inactives show top-dose activity change, positive = activation, actives largely listed as activators. 2.8% of 210,000 active. AID 1458, 2008; further: % of control where 0% means no effect; nearly all actives have a fitted effect of over 55% in size
#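 HEK293 cells carry an SMN2 minigene-luciferase reporter in which exon 7 inclusion puts luciferase in frame. Cells were seeded at 2000 cells/well, attached for 10-12 hours, then exposed to compounds for 30-36 hours at 37C before ONE-Glo luminescence.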
# p53 reactivator – qHTS assay for re-activators of p53 using a Luc reporter | H1299 p53-A138V BP100-luciferase reporter, luminescence, 24 h | Potency, µM (highest dose often 92.2 µM), for the others: at the top dose activity change, positive = activation, hits mostly activators | 0.063% of 320,000 active; further: % of control where 0% means no effect; nearly all actives have a fitted effect of over 45% in size
#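 H1299 (p53-null), stable ts p53-A138V + BP100-Luc; 1000 cells/well, Opti-MEM/10% FBS; cpd 4 pt, 1:5; 24 h, 37 deg C, 5% CO2; detection reagent 10 min RT; luminescence.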
# FLuc modulator – qHTS profiling assay for firefly luciferase inhibitor/activator using purifed enzyme and Km concentrations of substrates (counterscreen for miR-21 project) | purified FLuc, Km substrates, luminescence inhibition | Luciferin 4-monooxygenase (Photinus pyralis), P08659 | AID 588342, 2011 | Potency, µM (series often up to 57.5 µM), for inactives: top-dose activity change, negative = inhibition, hits mostly inhibitors | 6.9% of 360,000 active;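 further: plate controls were vehicle for no effect and reference inhibitor for full effect; nearly all actives have a fitted effect of over 55% in size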
# Target sequence (P08659 whole entry, looked up): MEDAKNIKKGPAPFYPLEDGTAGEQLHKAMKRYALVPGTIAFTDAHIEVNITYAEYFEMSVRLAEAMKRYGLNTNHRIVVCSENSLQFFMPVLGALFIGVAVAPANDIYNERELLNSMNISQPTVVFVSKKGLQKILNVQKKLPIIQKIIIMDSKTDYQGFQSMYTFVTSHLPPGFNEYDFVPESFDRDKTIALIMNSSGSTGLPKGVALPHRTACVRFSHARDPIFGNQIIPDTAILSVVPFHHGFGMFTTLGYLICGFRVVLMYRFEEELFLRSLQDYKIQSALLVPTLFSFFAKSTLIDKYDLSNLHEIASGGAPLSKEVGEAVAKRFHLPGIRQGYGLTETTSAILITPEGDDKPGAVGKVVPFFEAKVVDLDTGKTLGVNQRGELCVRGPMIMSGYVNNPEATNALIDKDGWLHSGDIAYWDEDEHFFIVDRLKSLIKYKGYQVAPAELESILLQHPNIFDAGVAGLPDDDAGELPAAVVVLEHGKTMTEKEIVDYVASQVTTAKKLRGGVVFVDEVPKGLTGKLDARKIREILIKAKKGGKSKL
#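 Biochemical qHTS of compounds, final roughly 60 µM downward over six points, against 10 nM purified firefly luciferase using Km concentrations of substrates (10 uM D-luciferin, 10 uM ATP) in Tris acetate pH 7.5 buffer; luminescence output.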
# An asterisk follows results filed as active; u = inconclusive; x = no result shown; ! = a repeat was not active; [ ] = remark or other dose. Compounds with a hit are over-represented: about 7.4% of the library has one in this group of screens. The call rests on the fitted dose curve; in most records, active means well fitted curve in the direction sought with a large enough effect; inconclusive means small, poorly fitted or top-dose-only effect, or another doubt; inactive means no such curve, though single readings can be large; an effect the other way counts as inactive or inconclusive. Potency means the concentration at half of the fitted maximal effect.
SMILES,Rab9 prom act,NPC1 prom act,ELG1 genotoxic,SMN2 splice up,p53 reactivator,FLuc modulator
COC(=O)C1=C(C(=O)OC)[C@@H]2N(C)c3ccccc3[C@@]23C[C@@H](C(=O)OC)N(S(=O)(=O)c2ccc(C(F)(F)F)cc2)C3=N1,x,x,x,5%[9.22 µM],x,x
Cc1cccc(Nc2nc3c(s2)CCCC3)c1,3.5µM*,u,u,28%[1.84 µM],u,4.8µM*
Cc1cccc(C(=O)NCCc2csc(C)n2)c1,5%,-1%,41%,1.6µM*,-1%,3%
Cc1ccc(-c2cc(C(=O)N/N=C\c3cnn(C)c3C)c3ccccc3n2)cc1C,25%,12%,u,1%,u,0.67µM*
Cc1cc(C)c(C)c(S(=O)(=O)Nc2ccc3cn[nH]c3c2)c1C,-3%,-2%,-1%,x,2%,3%
COC(=O)c1ccc(NC(=O)C(=O)N2CCCC2)cc1,u,2.8µM*,u,u,20%,21µM*
CC(C)(C)c1ccc(-c2nc(NCc3cccnc3)c3ccccc3n2)cc1,21%,u,u,25µM*,u,3.4µM*
COC(=O)c1ccc(/C=C2/SC(=S)N(CCCC(=O)Nc3ccccn3)C2=O)cc1,-10%,-11%,1%,-9%,8%,u
CN(CCC1CCOCC1)C(=O)C1CCC(=O)N(CCc2ccccc2)C1 (centres undefined),0%,-1%,2%,x,-2%,2%
Nc1cccc(-c2nc3ccccc3[nH]2)c1,4µM*,2.8µM*,u,13µM*,u,13µM*
COc1ccc(C)cc1NC(=O)CCc1c(C)nn(-c2ccc(N3CCCCC3)nn2)c1C,u,u,4%,x,26%,12µM*
COc1ccc(C[C@H](O)CN2CCOCC2)cc1,x,x,x,-2%[9.22 µM],x,x
Cc1cc(/C=C(\C#N)C(=O)Nc2ccccc2)c(C)n1-c1cccnc1,2.8µM*,u,13%,5.6µM*,u,1.5µM*
O=C(COC(=O)c1ccc(Cl)nc1)Nc1ccc2c(c1)OCCO2,-3%,-1%,7%,x,9%,-3%
COc1ccc(C(=O)NCC(=O)N2CCC(Cc3ccccc3)CC2)cc1OC,-6%,-6%,-6%,x,-1%,2%
CCN(CC)C(=O)CSC(=Nc1ccccc1F)NC#N,4µM*,u,u,14µM*,u,-2%
CCc1c(C)sc(NC(=O)c2ccco2)c1C#N,3.5µM*,u,u,x,x,17µM*
O=c1nc2c(-c3ccccc3F)n[nH]n2c2ccccc12,4µM*,u,u,22µM*,10%,13µM*
Cc1cc(C)cc(NC(=O)CSc2oc(-c3cccs3)nc2S(=O)(=O)c2ccccc2)c1,x,x,x,29%,x,4%
Clc1cccc(/C=N/Nc2ncnc3ccccc23)c1,4µM*,u,u,u,u,4.8µM*
CC(O)C(=O)N/N=C/c1cccc2ccccc12 (centres undefined),-2%,-3%,-1%,43%,17%,-15%
CCN(CC)S(=O)(=O)c1ccc(NC(=O)c2ccccn2)cc1,u,u,15µM*,7%,u,15µM*
Cc1ccnc(Nc2nc(-c3ccc(O)cc3O)cs2)c1,u,u,14%,x,x,17µM*
CCOc1ccccc1CNC(=O)CCc1c(C)nn(-c2ccc(N3CCCCC3)nn2)c1C,x,x,x,x,x,-17%
COc1cccc(Nc2nc(-c3sc(NC(=O)c4ccco4)nc3C)cs2)c1,-6%,-6%,-8%,1%,11%,24µM*
SMILES,Rab9 prom act,NPC1 prom act,ELG1 genotoxic,SMN2 splice up,p53 reactivator,FLuc modulator
COC(=O)CSC(C(=O)Nc1ccc(C)c(C)c1)c1ccccc1 (centres undefined),10%,-5%,6%,9%,u,17µM*
Cc1ccc(C(=O)Nc2nc3ccccc3s2)s1,0.4µM*,0.63µM*,u,-14%,3%,0.54µM*
CC(C)c1nnc(N2C(=O)c3oc4ccccc4c(=O)c3C2c2cccc(O)c2)s1 (centres undefined),x,x,x,3%,x,1%
CCOC(=O)C(=CNc1cc(C)ccn1)C(=O)OCC,-4%,1%,3%,1%,15%,-5%
N/C(=N\OC(=O)CC1CCCCC1)c1cccc([N+](=O)[O-])c1,-4%,-1%,2%,-27%,17%,6µM*
COC(=O)[C@]1(Cc2ccccc2)N[C@H](CN(C)C(=O)c2ccc(C)cc2)[C@@H]2C(=O)N(Cc3ccccc3)C(=O)[C@@H]21,x,x,-3%,x,3%,x
COC(=O)/C=C1\S/C(=N/N=C/c2ccc(Cl)cc2)NC1=O,-2%,-3%,-1%,x,-2%,11µM*
CN1CCc2c(cc(O)c(O)c2Cl)C(c2cccc(Cl)c2)C1 (centres undefined),x,x,x,-1%,x,x
Cc1ccc(S(=O)(=O)N2CCOCC2)cc1NC(=O)CSc1nnc(NC2CC2)s1,-2%,0%,-2%,x,0%,x
NC(=O)c1c(NC(=O)C2CCCO2)sc2c1CCCCC2 (centres undefined),u,27%,u,u,u,17µM*
O=C(Nc1ccc(N2CCOCC2)c(Cl)c1)c1ccc2c(c1)OCCO2,6%,0%,-1%,x,-2%,u
CC(=O)NC12CC3CC(C1)CC(C(=O)OCC(=O)c1ccc4c(c1)OCCO4)(C3)C2,0.1µM*,0.5µM*,u,-2%,u,0.24µM*
COc1ccc(C(=O)N/N=C/c2ccc3cccc(O)c3n2)cc1,-7%,-6%,-5%,x,3%,u
Cc1ccc(CNC(=O)CCCOc2cc(=O)n(C)c3ccccc23)o1,0%,-10%,u,u,-10%,-2%
CC(=O)Nc1ccc(C2C(=O)c3ccccc3C2=O)cc1,u,u,23µM*,x,6%,2.1µM*
Nc1cccc(-c2nc3cc(S(=O)(=O)c4ccc5oc(-c6cccc(N)c6)nc5c4)ccc3o2)c1,-7%,-18%,5%,-41%,-1%,0%
O=C(CN1CCOCC1)N/N=C/C(Br)=C\c1ccccc1,0%,-3%,11%,u,19%,0%
O=C(CC(=O)c1ccccc1)c1ccccc1,x,x,x,13µM*,x,x
O=C1Nc2ccccc2/C1=C/C(=O)c1cccs1,15%,-3%,-6%,u,-20%,15µM*
COc1ccc(NC(=O)Nc2ccc3c(c2)N(C)C(=O)CS3)cc1Cl,1%,-1%,-2%,-22%,-10%,17µM*
CN(C)C(=O)c1ccc(-c2cc(C(F)(F)F)nn2C)s1,u,3.5µM*,u,x,8%,15µM*
Cc1ccc(S(=O)(=O)N2CCN(c3ncnc4c3cnn4-c3ccccc3)CC2)cc1,5%,-3%,2%,-6%,19%,0%
